Source: PubChem BioAssay (NCATS)
Inconclusive results are not listed. Active and inactive are the calls of the source. Calls come from the whole dose curve; as a rule, active = well fitted curve in the direction sought with a large enough effect; inconclusive = small, poorly fitted or top-dose-only effect, or another doubt; inactive = no such curve, though single readings can be large; an effect the other way counts as inactive or inconclusive.

Tests used:
[1] = Confirmation and Secondary Assay for Modulators of Hemoglobin Beta Chain Splicing at IVS2 654 locus (AID 910);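 note: per-well total GFP intensity by laser scanning cytometry after 2-day treatment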
In short: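 HeLa cells stably carrying EGFP interrupted by mutant beta-globin IVS2-654 intron (CMV-driven) were treated with compound for 2 days at 37C; corrected splicing was scored as total peak GFP intensity per well (488 nm excitation, 500-520 nm emission).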

[2] = Confirmation and Secondary Assay for Modulators of Hemoglobin Beta Chain Splicing at IVS2 705 locus (AID 930);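 note: HeLa cells stably expressing the EGFP-705 splicing reporter; GFP fluorescence per well restored by corrected splicing of the IVS2-705 intron in EGFP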
In short: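 HeLa EGFP-705 reporter; 500 cells/well, o/n 37C 5% CO2; cpd 2 d; 488 ex/500-520 em laser scan; total peak GFP intensity/well. Ref: 500 nM […] antisense PNA.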

[3] = target: ATP-dependent 6-phosphofructokinase (Trypanosoma brucei brucei) (UniProt O15648); assay: qHTS Assay to Find Inhibitors of T. brucei phosphofructokinase: hit validation (AID 492961);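 note: luminescence reports ADP formed as PFK phosphorylates fructose-6-phosphate with ATP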
Chain of ATP-dependent 6-phosphofructokinase (Trypanosoma brucei brucei) (O15648 whole entry, looked up): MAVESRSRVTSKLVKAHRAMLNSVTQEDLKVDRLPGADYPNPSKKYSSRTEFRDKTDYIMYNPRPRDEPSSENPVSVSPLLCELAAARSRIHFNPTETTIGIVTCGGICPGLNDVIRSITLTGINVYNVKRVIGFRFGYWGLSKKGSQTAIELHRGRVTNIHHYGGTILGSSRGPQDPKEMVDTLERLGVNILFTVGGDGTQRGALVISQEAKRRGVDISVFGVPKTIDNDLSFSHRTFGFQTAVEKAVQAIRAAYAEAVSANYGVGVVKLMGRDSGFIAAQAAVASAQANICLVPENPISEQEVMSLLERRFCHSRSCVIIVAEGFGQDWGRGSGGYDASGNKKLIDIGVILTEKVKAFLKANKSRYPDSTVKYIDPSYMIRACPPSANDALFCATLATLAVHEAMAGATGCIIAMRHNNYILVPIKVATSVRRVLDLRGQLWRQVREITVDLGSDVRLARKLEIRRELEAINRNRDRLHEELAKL
In short: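 PFK 1.25 nM, F6P 0.5 mM, ATP 0.1 mM, MgCl2 5 mM, 0.1 M TEA pH 8.0, Tween20 0.01%, BSA 0.1%; 45 min RT. ADP-Glo two-step detection, luminescence. qHTS titration; curve fitting with curve-class categorization.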

[4] = target: Luciferin 4-monooxygenase (Photinus pyralis) (UniProt P08659); assay: Biochemical firefly luciferase enzyme assay for NPC (AID 624030);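 note: purified P. pyralis luciferase at 10 nM with luciferin and ATP substrate; nearly all actives have a fitted effect of over 70% in size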
Chain of Luciferin 4-monooxygenase (Photinus pyralis) (P08659 whole entry, looked up): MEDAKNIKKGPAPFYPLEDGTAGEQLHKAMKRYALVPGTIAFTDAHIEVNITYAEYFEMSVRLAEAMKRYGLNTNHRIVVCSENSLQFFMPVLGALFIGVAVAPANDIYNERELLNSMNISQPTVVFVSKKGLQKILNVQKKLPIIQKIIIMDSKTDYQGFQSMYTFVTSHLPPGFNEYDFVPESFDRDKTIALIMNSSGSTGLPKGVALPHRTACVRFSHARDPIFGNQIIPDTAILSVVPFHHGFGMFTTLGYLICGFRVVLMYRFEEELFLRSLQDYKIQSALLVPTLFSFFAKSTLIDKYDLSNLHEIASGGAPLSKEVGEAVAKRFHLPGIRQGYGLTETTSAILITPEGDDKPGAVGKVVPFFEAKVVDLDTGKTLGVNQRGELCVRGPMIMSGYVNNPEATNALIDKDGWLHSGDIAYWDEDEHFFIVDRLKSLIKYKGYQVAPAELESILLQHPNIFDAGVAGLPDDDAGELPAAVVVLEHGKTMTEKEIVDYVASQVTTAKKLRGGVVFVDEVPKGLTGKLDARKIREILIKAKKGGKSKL
In short: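 Counter-screen for direct inhibition of the luciferase enzyme by approved-drug library compounds, run at 10 nM enzyme in 50 mM Tris acetate (final). Luminescence was read within 5 min of enzyme-buffer addition and normalized to PTC124 versus DMSO (0%).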

AS120 = assay: qHTS profiling for inhibitors of Plasmodium falciparum proliferation (AID 504749); note: nearly all actives have a fitted effect of over 60% in size; note: potency is the fitted concentration of half-maximal effect; conditions: P. falciparum in erythrocytes, SYBR Green DNA, 72 h; series mostly up to 28.7 µM
In short: (§1)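 Fluorescence of SYBR Green-bound parasite DNA, read at 485/535 nm, served as the growth measure. Infected erythrocytes were cultured with compound 72 h; artemisinin (0.29 uM) and DMSO wells defined the normalization range.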

ATS189 = assay: as above; conditions: P. falciparum in erythrocytes, SYBR Green DNA, 72 h; series mostly up to 12.8 µM
In short: as §1

CP191 = assay: as above; conditions: P. falciparum in erythrocytes, SYBR Green DNA, 72 h; series mostly up to 12.8 µM
In short: as §1

CP192 = assay: as above; conditions: P. falciparum in erythrocytes, SYBR Green DNA, 72 h; series mostly up to 28.7 µM
In short: as §1

CP201 = assay: as above; conditions: P. falciparum in erythrocytes, SYBR Green DNA, 72 h; series mostly up to 12.8 µM
In short: as §1

CP238 = assay: as above; conditions: P. falciparum in erythrocytes, SYBR Green DNA, 72 h; series mostly up to 12.8 µM
In short: as §1

CP247 = assay: as above; conditions: P. falciparum in erythrocytes, SYBR Green DNA, 72 h; series mostly up to 12.8 µM
In short: as §1

CP250 = assay: as above; conditions: P. falciparum in erythrocytes, SYBR Green DNA, 72 h; series mostly up to 12.8 µM
In short: as §1

CP265 = assay: as above; conditions: P. falciparum in erythrocytes, SYBR Green DNA, 72 h; series mostly up to 12.8 µM
In short: as §1

Dd2 = assay: as above; conditions: P. falciparum in erythrocytes, SYBR Green DNA, 72 h; series mostly up to 12.8 µM
In short: as §1

FAB9 = assay: as above; conditions: P. falciparum in erythrocytes, SYBR Green DNA, 72 h; series mostly up to 12.8 µM
In short: as §1

N140 = assay: as above; conditions: P. falciparum in erythrocytes, SYBR Green DNA, 72 h; series mostly up to 12.8 µM
In short: as §1

P94_40 = assay: as above; conditions: P. falciparum in erythrocytes, SYBR Green DNA, 72 h; series mostly up to 12.8 µM
In short: as §1

PC15 = assay: as above; conditions: P. falciparum in erythrocytes, SYBR Green DNA, 72 h; series mostly up to 12.8 µM
In short: as §1

PC49 = assay: as above; conditions: P. falciparum in erythrocytes, SYBR Green DNA, 72 h; series mostly up to 12.8 µM
In short: as §1

[5] = target: Muscarinic acetylcholine receptor M1 (Rattus norvegicus) (UniProt P08482); assay: qHTS Assay for Antagonists of Acetylcholine Muscarinic M1 Receptor: Measurement of IP-One Response (AID 944); note: nearly all actives have a fitted effect of over 75% in size
Chain of Muscarinic acetylcholine receptor M1 (Rattus norvegicus) (P08482 whole entry, looked up): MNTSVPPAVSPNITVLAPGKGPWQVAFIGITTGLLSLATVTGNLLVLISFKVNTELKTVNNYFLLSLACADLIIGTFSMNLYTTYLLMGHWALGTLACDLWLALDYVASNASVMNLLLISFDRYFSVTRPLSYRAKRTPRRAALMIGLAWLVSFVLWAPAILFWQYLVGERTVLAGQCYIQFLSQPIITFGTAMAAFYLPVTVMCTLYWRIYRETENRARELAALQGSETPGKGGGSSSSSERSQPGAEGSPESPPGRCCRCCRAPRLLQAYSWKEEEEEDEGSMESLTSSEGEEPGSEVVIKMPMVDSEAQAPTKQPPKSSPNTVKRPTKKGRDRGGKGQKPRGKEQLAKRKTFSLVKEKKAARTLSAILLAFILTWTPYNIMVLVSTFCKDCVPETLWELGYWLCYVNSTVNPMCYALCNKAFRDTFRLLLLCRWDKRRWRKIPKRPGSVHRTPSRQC
In short: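 Antagonism was measured as loss of carbachol-driven (EC80) IP1 accumulation in CHO cells carrying rat M1, using a homogeneous IP-One TR-FRET kit read at 620 and 665 nm.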

Measured: Potency

COc1ccccc1CNc1ccnc(-c2ccccc2C(F)(F)F)n1
inactive: [1] | [2]

COc1ccc2[nH]cc(CCNc3nc(-c4ccoc4)nc4ccccc34)c2c1
inactive: [1] | [2]

c1ccc2c(Nc3ccncc3)nc(-c3ccc4c(c3)OCO4)nc2c1
inactive: [1] | [2]

CN(C)Cc1ccccc1-c1ccc2ncnc(N(C)Cc3ccco3)c2c1
inactive: [1] | [2]

CN(C)Cc1ccccc1-c1ccc2ncnc(NC3CC3)c2c1
inactive: [2]

Cc1noc(C)c1-c1nccc(N2CCNCC2)n1
inactive: [1] | [2]

Cc1ccccc1-c1cncnc1NCCN1CCOCC1
inactive: [1] | [2]

COc1ccccc1-c1nccc(NCc2cccc(C)c2)n1
inactive: [1] | [2]

Cc1cnc(CNc2ccnc(-c3ccc(N(C)C)cc3)n2)cn1
inactive: [1] | [2]

Cc1ccccc1-c1cncnc1N1CCNCC1
inactive: [1]

N#Cc1ccccc1-c1cncnc1NCc1cccnc1
inactive: [1] | [2]

COc1cccc(-c2nc(N3CCNCC3)c3ccccc3n2)c1
inactive: [1] | [2]

Cc1cccc(CNc2cc(-c3cccc(NS(C)(=O)=O)c3)ncn2)c1
inactive: [1]

CN1CCN(c2nc(-c3cccc(NS(C)(=O)=O)c3)nc3ccccc23)CC1
inactive: [2]

COc1ccccc1CNc1ncnc2ccc(-c3ccc(N(C)C)cc3)cc12
inactive: [1] | [2]

CN1CCN(c2ccnc(-c3ccccc3C(F)(F)F)n2)CC1
inactive: [1] | [2]

CN(C)Cc1ccccc1-c1cncnc1NCc1ccccc1
inactive: [1] | [2]

CC[C@@]12CCCN3CCc4c(n(c5ccccc45)C(=O)C1)[C@H]32
not listed: [1] | [2] | [5]
inactive: all other assays above

COc1ccccc1CNc1ncncc1-c1ccc(N(C)C)cc1
inactive: [1] | [2]

c1ccc2c(N3CCNCC3)nc(-c3ccoc3)nc2c1
inactive: [1] | [2]

COc1ccc2[nH]cc(CCNc3nc(-c4cccc(NS(C)(=O)=O)c4)nc4ccccc34)c2c1
inactive: [1] | [2]

c1ccc(Nc2ncnc3ccc(-c4ccc5c(c4)OCO5)cc23)cc1
inactive: [1] | [2]

CN(C)C(=O)c1ccc(-c2nc(NCc3cccnc3)c3ccccc3n2)cc1
inactive: [1]

COc1ccc2[nH]cc(CCNc3ncnc4ccc(-c5ccc(C(=O)N(C)C)cc5)cc34)c2c1
inactive: [2]

Cc1cccc(CNc2ccnc(-c3cccc(NS(C)(=O)=O)c3)n2)c1
inactive: [1] | [2]

CN(C)c1ccc(-c2ccc3ncnc(NCc4ccccc4)c3c2)cc1
inactive: [2]

C[C@@H](C[N+](C)(C)C)OC(N)=O
inactive: [5]

N[C@@H](CO)C(=O)NNCc1ccc(O)c(O)c1O
not listed: [1] | [2]
inactive: all other assays above

CN1Cc2c(N)cccc2[C@H](c2ccccc2)C1
inactive: [5]

CN(C)[C@@H]1C(=O)C(C(N)=O)=C(O)[C@]2(O)C(=O)C3=C(O)c4c(O)ccc(Cl)c4[C@H](O)[C@H]3C[C@@H]12
active: Dd2 3.16 µM
not listed: [1] | [2]
inactive: all other assays above

CCCN[C@@H](C)C(=O)Nc1ccccc1C
not listed: [1] | [2] | [5]
inactive: all other assays above

C[C@@H]1c2cccc(O)c2C(O)=C2C(=O)[C@@]3(O)C(O)=C(C(N)=O)C(=O)[C@@H](N(C)C)[C@@H]3[C@@H](O)[C@@H]21
active: Dd2 3.98 µM
not listed: [1] | [2] | ATS189 | CP238 | P94_40
inactive: all other assays above

CC(=O)OCC1=C(C(=O)O)N2C(=O)[C@@H](NC(=O)CSc3ccncc3)[C@@H]2SC1
not listed: [1] | [2]
inactive: all other assays above

CO[C@]1(NC(=O)CSCC#N)C(=O)N2C(C(=O)O)=C(CSc3nnnn3C)CS[C@H]21
not listed: [1] | [2] | [5]
inactive: all other assays above

C[C@@H](CCc1ccccc1)NC[C@H](O)c1ccc(O)c(C(N)=O)c1
not listed: [1] | [2]
inactive: all other assays above

CCCCCN(CCCCC)C(=O)[C@H](CCC(=O)O)NC(=O)c1ccc(Cl)c(Cl)c1
inactive: [5]

Cc1cccc(CNc2ncnc3ccc(-c4cccc(NS(C)(=O)=O)c4)cc23)c1
inactive: [1] | [2]

NC(=O)c1cc[n+](CC2=C(C(=O)O)N3C(=O)[C@@H](NC(=O)[C@H](c4ccccc4)S(=O)(=O)[O-])[C@@H]3SC2)cc1
active: AS120 3.16 µM | ATS189 1.58 µM | CP191 1.41 µM | CP238 3.55 µM | CP247 3.55 µM | CP250 3.98 µM | CP265 1.41 µM | Dd2 1.26 µM | FAB9 3.16 µM | N140 1.41 µM | P94_40 1.26 µM | PC15 1 µM | PC49 3.16 µM
inactive: [3] | [4]
